Assay results reported in the OligoGym collection.

molecular target: ZBTB24; experiment: pooled miR-30 sensor sort-seq; sequence = guide strand; conditions: shRNA
Further: reference of the scale not given here.

Row | Sequence | sensor-assay potency score (higher = more potent)
1 | TTAGGGATAACAACCACTGGGG | -0.555
2 | TTTAGCTGTCTGTTCTGGCTGA | 0.857
3 | TTGTACTTAAAGACCTTGCCAC | -0.0819
4 | TTAAGTTTGACGGATCTCCAAA | -1
5 | TTGCTGTATCGACTCTGGCTTG | -0.983

molecular target: ZBTB39; experiment: as above; conditions: shRNA

Row | Sequence | sensor-assay potency score (higher = more potent)
6 | TTAAGTACACAGACCACCCAGC | -0.108
7 | AAGTCCACCACATAGGTCCTGG | -0.52
8 | TTCAACACTAGCAAAAACCTGT | -0.0406
9 | TTAGACATCTACTATTTGGGGA | 0.801
10 | TTAAACACAACACAGAACAGAA | -0.952
11 | TTGCTTGTGAAACAGCCCGGGG | -1.25
12 | TAGTGTTTCAAGCAAAACCATT | -1.46
13 | TAAGCAGACACCAACATCCCTG | -0.047
14 | TTAGTTTCACACATGTCGCAGG | -0.128
15 | TATTATGCTAGAGACAATCTGG | 0.145
16 | TAGAACTTTCTTGCACACCTGG | -0.103
17 | TAAAGAAACATCAAAATCGAGT | -0.558
